The text below walks through data of PubChem BioAssay.

SMILES strings stand for the structures. A number with no mark means an inactive call.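 The calls were made as follows, unless noted: active = viability increase at or above a cutoff of the median across tested compounds plus 3 SD (cut at about 8.5% in these data, passing the limit was not always enough); inconclusive = some gains above the cutoff, reason not given; inactive = the rest.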 Results filed as inconclusive are left out.

The first assay can be described thus: doxorubicin toxicity protection in MRP-1 cells – H69AR cells, CellTiter-Glo, duplicate, MRP-1 activator project, pilot screen (AID 807).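 Also: compound pretreatment 18-22 h then 72 h combined with doxorubicin; 0% = doxorubicin alone and 100% = vehicle without doxorubicin.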 The note with it: H69AR viability with doxorubicin, CellTiter-Glo luminescence; at 10 µM; hits give high values. A general note: ATP-based viability assays read luminescence as a measure of living cells.
Consider `COc1cc(NS(=O)(=O)c2ccc(NC(=O)COc3ccc(C)cc3)cc2)nc(OC)n1`, for which the viability increase is -1.12%. On to `CC(=O)c1ccc(N2CCN(C(=O)c3ccc(NC(=O)C4CCCO4)cc3)CC2)cc1` (centres undefined), for which the viability increase is -3%. Same read-out and setting: for `CCN(CC)S(=O)(=O)c1ccc2oc(C(=O)NCC3COc4ccccc4O3)c(C)c2c1` (centres undefined) the value was -7.27%; for `C(=N\c1nccs1)/c1c[nH]c2ccccc12`, -4.92%. The same measure, in the same setting: the figure for `COc1cc(C)c(C(C)C)cc1S(=O)(=O)n1cnc(C)c1` is -3.58%; for `CNC(=O)C1C2C=CC3(O2)C1C(=O)N(CCOC)C3C(=O)NCc1ccc(OC)cc1` (centres undefined) it is -1.22%; for `CC1CCc2sc3nc(N4CCN(CCO)CC4)n4ncnc4c3c2C1` (centres undefined) it is -7.82%. The same measure, in the same setting: the figure for `CCOC(=O)c1cc(NC(=O)OC)c(C)nc1C` is -2.65%; for `NC(=O)CCn1nc(-c2ccccc2)c2ccccc2c1=O` it is -2.48%. In the case of `CCC1(C)Cc2c(sc3c2c2ncnn2c2nnc(SCC(=O)NCc4ccco4)n32)CO1` (centres undefined), the viability increase was -7.33%.

For `Cc1cc(NS(=O)(=O)c2ccccc2)cc(Cl)c1O`, the viability increase was -2.8%.

With `COc1ccc(CC(=O)Nc2cc(C)c3c(=O)oc4ccccc4c3n2)cc1`, the viability increase is -4.14%. `COCCNC(=O)c1ccc2c(=O)n(CCOC)c(=O)[nH]c2c1`: the viability increase was -3.33%. As for `CCOc1ccc(-n2c(SCC(N)=O)nc3c(c2=O)SCC3)cc1`, the viability increase is -0.72%. As to `CCn1cc(C(=O)NCCCN2CC(C)CC(C)C2)c2cc(OC)c(OC)cc2c1=O` (centres undefined), the viability increase was -2.98%. For the compound `CCOC(=O)N1CCN(C(=O)c2oc3ccc(S(=O)(=O)N4CC(C)CC(C)C4)cc3c2C)CC1` (centres undefined), the viability increase is -6.37%. Take `Cc1ccc(S(=O)(=O)N2CCC(C(=O)N[C@@H](C)C(=O)NCC3CCCO3)CC2)cc1` (some centres undefined): the viability increase is -2.65%. The same measure, in the same setting: for `Cc1cc(S(=O)(=O)N2CCN(Cc3ccc4c(c3)OCO4)CC2)cc(C)c1N1CCCC1=O` the value was -3.13%; for `CCCn1c(CN2CCN(c3cccc(Cl)c3)CC2)nc2c1c(=O)n(C)c(=O)n2C`, -4.06%. On the same count and under the same terms, for `CC(C)CC(NC(=O)C1CCC(C)CC1)C(=O)Nc1ccccn1` (centres undefined) the value was -1.42%; for `NC(=O)C1CCN(c2nc(C3CC3)nc3c2nnn3Cc2ccccc2Cl)CC1`, -6.11%. The same measure, in the same setting: for `CCOC(=O)COc1cccc2c(=O)n(CC(=O)NCc3ccc4c(c3)OCO4)ccc12` the value was -5.67%; for `CSC(=NCCCN1CCOCC1)NS(=O)(=O)c1cccs1`, -1.56%. In the case of `COC(=O)CNC(=O)Cn1cnc2sc(C)c(S(=O)(=O)N3CCC(C)CC3)c2c1=O`, the viability increase is -3.93%. The same measure, in the same setting: for `Cc1cc(C)c(C)c(S(=O)(=O)Nc2ccccc2C(=O)NCCCn2ccnc2)c1C` the value was -5.57%. On the same count and under the same terms, the figure for `Cc1ccc(N(CC(=O)Nc2ccc(S(=O)(=O)N3CCOCC3)cc2)S(C)(=O)=O)cc1C` is -4.96%.

As to `CC1CN(C(=O)c2ccccc2C(=O)c2ncc[nH]2)CC(C)O1` (centres undefined), the viability increase was -1.55%. As to `CC(=O)c1ccc(C(=O)Nc2nnc(-c3ccc(Cl)cc3)o2)cc1`, the viability increase was -3.75%. On to `Cc1cc(C)nc(NS(=O)(=O)c2ccc(NC(=O)c3cccs3)cc2)n1`, for which the viability increase was -2.29%. The same measure, in the same setting: the figure for `Cn1nnc2c(NCc3ccco3)nccc21` is -4.4%; for `Cc1cc(NC(=O)c2ccc3c(c2)C(=O)N(C2CCCCC2)C3=O)no1` it is -6.76%. The same measure, in the same setting: for `CCOC(=O)C1CCN(C(=O)Cc2c(C(=O)O)[nH]c3ccccc23)CC1` the value was -1.36%; for `CCOC(=O)N1CCN(C(=O)CN(c2cccc(C)c2)S(=O)(=O)c2ccccc2)CC1`, -2.44%. Take `CC(=O)Nc1c(C(=O)c2ccc(F)cc2)oc2ccccc12`: the viability increase is -3.23%. On the same count and under the same terms, the figure for `CCc1ccc(-c2nc(CSCC(=O)N3CCN(c4ncccn4)CC3)c(C)o2)cc1` is -3.72%; for `COc1cc(NC(=O)COc2ccc(-n3cnnn3)cc2)c(OC)cc1Cl` it is -5.31%; for `COc1ccccc1CC(=O)Nc1ccc(-c2nnc(-c3ccco3)o2)cc1` it is -2.58%.

Turning to `CC(=O)c1c(C(C)=O)c(C)n(-c2nc(-c3ccccc3)c(C)s2)c1C`, the viability increase was -2.37%. Consider `CCOC(=O)C1(c2csc(N)n2)COC(=O)C1` (centres undefined), for which the viability increase is -0.78%. On the same count and under the same terms, the figure for `COc1ccc(-c2nc(SC)n(C)c(=O)c2C#N)cc1OC` is -4.81%.

The next assay can be described thus: viability of HCT116 without oncogenic beta-catenin – human colon tumor cells, pilot screen (AID 823;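 active = cell viability at or below a set limit in both duplicate runs, the limit being the all-compound median minus 4 SD, cut at about 23% in these data, passing the limit was not always enough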;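 also: 0% = wells killed by 20 µM Hyamine and 100% = untreated DMSO cell wells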). The following applies: HCT116 beta-catenin knockout viability, CellTiter-Glo, 60 h; at 10 µM; hits give low values.
The term viability denotes a read-out of living cells in per cent, often relative to untreated cells. Take `CC(=O)c1ccc(N2CCN(C(=O)c3ccc(NC(=O)C4CCCO4)cc3)CC2)cc1` (centres undefined): the viability was 91.2%. Still for that read-out and setting: for `C(=N\c1nccs1)/c1c[nH]c2ccccc12` the value was 92.4%; for `CNC(=O)C1C2C=CC3(O2)C1C(=O)N(CCOC)C3C(=O)NCc1ccc(OC)cc1` (centres undefined), 96%.

In the case of `CC1CCc2sc3nc(N4CCN(CCO)CC4)n4ncnc4c3c2C1` (centres undefined), the viability was 73.3%. Regarding `CCOC(=O)c1cc(NC(=O)OC)c(C)nc1C`, the viability was 106%. For `CCC1(C)Cc2c(sc3c2c2ncnn2c2nnc(SCC(=O)NCc4ccco4)n32)CO1` (centres undefined), the viability was 58.1%. As to `COc1ccc(CC(=O)Nc2cc(C)c3c(=O)oc4ccccc4c3n2)cc1`, the viability was 75.3%. For the compound `CCOc1ccc(-n2c(SCC(N)=O)nc3c(c2=O)SCC3)cc1`, the viability is 98.2%. Same read-out and setting: the figure for `Cc1ccc(S(=O)(=O)N2CCC(C(=O)N[C@@H](C)C(=O)NCC3CCCO3)CC2)cc1` (some centres undefined) is 97%; for `CC(C)CC(NC(=O)C1CCC(C)CC1)C(=O)Nc1ccccn1` (centres undefined) it is 92.9%. Turning to `NC(=O)C1CCN(c2nc(C3CC3)nc3c2nnn3Cc2ccccc2Cl)CC1`, the viability is 84.4%. The same measure, in the same setting: the figure for `CSC(=NCCCN1CCOCC1)NS(=O)(=O)c1cccs1` is 95.6%.

In the case of `Cc1cc(C)c(C)c(S(=O)(=O)Nc2ccccc2C(=O)NCCCn2ccnc2)c1C`, the viability is 70.2%.

Regarding `CC1CN(C(=O)c2ccccc2C(=O)c2ncc[nH]2)CC(C)O1` (centres undefined), the viability was 99%. In the case of `Cc1cc(C)nc(NS(=O)(=O)c2ccc(NC(=O)c3cccs3)cc2)n1`, the viability was 97.7%. `Cn1nnc2c(NCc3ccco3)nccc21`: the viability is 96.6%. Regarding `CCOC(=O)C1CCN(C(=O)Cc2c(C(=O)O)[nH]c3ccccc23)CC1`, the viability was 90.5%. The same measure, in the same setting: the figure for `CC(=O)Nc1c(C(=O)c2ccc(F)cc2)oc2ccccc12` is 87.4%; for `CCOC(=O)C1(c2csc(N)n2)COC(=O)C1` (centres undefined) it is 96.8%.
